Columns and labels:
Assay in all cases: log2 ratio of Biotin-Ahx-Ub-VS probe labelling (fragment/DMSO); higher = less target engagement (more negative = stronger competition), active = hit call of the paper (q ≤ 0.05, log2 ratio ≤ -1)
Settings in all cases: compound concentration: 200 uM; treatment time: 3 h
USP42 = molecular target: T1, USP42 (UniProt Q9H9J4)
T1 sequence (whole entry): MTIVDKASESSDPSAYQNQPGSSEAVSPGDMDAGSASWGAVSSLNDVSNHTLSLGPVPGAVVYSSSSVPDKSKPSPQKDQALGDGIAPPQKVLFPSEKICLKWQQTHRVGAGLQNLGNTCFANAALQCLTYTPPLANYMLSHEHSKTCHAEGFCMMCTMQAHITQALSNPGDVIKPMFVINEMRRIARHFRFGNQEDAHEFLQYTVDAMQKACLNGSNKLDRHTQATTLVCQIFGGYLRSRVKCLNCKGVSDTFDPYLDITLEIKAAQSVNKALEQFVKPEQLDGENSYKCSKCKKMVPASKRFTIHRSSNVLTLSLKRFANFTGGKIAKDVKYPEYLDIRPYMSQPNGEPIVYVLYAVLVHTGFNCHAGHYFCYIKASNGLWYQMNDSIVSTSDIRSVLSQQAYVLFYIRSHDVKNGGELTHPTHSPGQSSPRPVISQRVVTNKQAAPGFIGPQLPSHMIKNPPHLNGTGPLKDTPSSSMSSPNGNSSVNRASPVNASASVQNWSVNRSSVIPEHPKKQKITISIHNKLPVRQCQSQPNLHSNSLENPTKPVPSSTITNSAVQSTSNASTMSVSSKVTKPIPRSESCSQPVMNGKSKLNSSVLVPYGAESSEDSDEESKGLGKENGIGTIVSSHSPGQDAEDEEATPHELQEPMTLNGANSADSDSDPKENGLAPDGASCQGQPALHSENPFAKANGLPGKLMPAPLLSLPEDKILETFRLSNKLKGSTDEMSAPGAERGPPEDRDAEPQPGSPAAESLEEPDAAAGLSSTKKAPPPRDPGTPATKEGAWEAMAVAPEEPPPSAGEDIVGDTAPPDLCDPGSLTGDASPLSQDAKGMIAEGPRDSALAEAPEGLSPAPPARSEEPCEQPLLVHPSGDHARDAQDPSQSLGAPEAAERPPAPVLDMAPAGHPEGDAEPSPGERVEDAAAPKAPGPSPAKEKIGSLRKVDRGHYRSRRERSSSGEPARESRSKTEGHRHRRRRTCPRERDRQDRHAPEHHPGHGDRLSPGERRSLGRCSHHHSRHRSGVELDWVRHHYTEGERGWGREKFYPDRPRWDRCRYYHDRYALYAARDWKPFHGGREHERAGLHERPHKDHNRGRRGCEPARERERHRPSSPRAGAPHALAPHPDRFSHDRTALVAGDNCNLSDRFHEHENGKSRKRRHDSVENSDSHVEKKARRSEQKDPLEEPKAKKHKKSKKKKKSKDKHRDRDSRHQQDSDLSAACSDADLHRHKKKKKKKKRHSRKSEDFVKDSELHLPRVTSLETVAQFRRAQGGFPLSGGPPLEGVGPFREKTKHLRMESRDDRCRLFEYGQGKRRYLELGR
Outline: (§1)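 Each value is an average log2 ratio of fragment to vehicle, tested by unpaired t-test. The underlying Spectronaut label-free quantities were global-median-normalised, and only proteins with ≥2 unique peptides were included. Triplicate HEK293T lysate samples (495 µg) were exposed to fragment at 200 µM or vehicle for 3 h, then to Biotin-Ahx-Ub-VS at 0.5 µM final for 1 h, before NeutrAvidin enrichment of labelled DUBs, LysC and trypsin digestion, and diaPASEF LC-MS/MS.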

USP46 = USP46 (UniProt P62068)
Outline: as §1

USP47 = molecular target: T2, USP47 (UniProt Q96K76)
T2 sequence (whole entry): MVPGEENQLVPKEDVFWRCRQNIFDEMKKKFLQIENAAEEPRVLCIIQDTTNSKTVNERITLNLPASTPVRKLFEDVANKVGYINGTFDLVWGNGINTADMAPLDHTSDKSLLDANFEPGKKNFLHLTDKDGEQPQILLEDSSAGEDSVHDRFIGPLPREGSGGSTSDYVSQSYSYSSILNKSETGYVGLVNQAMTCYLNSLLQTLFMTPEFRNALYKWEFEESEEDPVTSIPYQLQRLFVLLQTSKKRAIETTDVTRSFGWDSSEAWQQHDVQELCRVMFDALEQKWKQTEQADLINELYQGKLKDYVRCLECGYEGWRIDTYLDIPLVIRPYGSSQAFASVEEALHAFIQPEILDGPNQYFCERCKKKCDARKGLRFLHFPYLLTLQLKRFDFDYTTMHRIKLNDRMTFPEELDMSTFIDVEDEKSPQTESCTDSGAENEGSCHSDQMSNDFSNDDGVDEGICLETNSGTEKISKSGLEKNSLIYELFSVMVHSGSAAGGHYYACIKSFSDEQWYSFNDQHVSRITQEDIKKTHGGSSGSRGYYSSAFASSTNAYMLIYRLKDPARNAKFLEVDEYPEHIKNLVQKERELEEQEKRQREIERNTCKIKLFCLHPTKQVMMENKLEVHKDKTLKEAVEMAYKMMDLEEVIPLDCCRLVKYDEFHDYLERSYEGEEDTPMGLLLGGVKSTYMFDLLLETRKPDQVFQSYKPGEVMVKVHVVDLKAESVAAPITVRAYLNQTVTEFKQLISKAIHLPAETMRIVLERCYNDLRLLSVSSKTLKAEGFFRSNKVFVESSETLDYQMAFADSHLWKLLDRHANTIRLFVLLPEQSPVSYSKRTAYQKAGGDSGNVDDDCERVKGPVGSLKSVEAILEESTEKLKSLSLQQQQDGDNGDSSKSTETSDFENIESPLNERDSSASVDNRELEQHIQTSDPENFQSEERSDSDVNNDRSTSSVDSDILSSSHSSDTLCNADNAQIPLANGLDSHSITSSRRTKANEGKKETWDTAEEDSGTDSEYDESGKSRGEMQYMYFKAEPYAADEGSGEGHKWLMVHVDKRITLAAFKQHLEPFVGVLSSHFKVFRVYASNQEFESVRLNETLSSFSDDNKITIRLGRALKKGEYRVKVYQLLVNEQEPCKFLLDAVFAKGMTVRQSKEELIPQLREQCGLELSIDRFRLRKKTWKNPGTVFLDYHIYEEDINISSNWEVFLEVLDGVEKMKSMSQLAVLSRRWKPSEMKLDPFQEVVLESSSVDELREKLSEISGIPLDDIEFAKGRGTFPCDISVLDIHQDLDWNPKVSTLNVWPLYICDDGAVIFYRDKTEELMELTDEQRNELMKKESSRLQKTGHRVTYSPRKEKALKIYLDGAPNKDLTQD
Outline: as §1

USP48 = molecular target: T3, USP48 (UniProt Q86UV5)
T3 sequence (whole entry): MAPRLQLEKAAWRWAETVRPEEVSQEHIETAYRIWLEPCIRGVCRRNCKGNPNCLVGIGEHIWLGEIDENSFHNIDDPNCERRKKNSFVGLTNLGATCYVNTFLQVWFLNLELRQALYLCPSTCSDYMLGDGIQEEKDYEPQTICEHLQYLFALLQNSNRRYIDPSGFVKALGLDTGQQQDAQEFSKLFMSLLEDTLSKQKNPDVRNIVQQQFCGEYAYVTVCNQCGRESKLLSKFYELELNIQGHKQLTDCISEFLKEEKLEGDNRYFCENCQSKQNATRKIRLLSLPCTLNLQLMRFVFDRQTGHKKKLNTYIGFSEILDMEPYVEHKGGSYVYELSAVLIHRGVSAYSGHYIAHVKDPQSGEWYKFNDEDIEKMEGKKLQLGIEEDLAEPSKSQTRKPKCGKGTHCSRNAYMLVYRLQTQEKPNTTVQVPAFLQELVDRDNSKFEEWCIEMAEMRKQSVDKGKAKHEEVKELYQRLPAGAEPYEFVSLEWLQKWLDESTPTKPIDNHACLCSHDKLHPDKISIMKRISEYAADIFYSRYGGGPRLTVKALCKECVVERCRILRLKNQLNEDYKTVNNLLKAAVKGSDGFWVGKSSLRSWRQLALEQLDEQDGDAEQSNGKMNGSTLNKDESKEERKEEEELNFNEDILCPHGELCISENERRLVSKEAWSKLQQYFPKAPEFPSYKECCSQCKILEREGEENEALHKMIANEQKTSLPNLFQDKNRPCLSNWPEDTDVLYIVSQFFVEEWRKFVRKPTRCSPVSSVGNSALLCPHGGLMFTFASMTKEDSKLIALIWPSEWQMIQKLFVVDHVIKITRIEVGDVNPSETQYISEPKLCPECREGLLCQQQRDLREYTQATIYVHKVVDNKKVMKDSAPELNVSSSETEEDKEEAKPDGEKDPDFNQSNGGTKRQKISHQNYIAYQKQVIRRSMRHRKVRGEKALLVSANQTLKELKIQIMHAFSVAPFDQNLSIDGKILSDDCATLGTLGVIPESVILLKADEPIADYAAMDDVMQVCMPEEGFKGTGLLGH
Outline: as §1

USP5 = molecular target: T4, USP5 (UniProt P45974)
T4 sequence (whole entry): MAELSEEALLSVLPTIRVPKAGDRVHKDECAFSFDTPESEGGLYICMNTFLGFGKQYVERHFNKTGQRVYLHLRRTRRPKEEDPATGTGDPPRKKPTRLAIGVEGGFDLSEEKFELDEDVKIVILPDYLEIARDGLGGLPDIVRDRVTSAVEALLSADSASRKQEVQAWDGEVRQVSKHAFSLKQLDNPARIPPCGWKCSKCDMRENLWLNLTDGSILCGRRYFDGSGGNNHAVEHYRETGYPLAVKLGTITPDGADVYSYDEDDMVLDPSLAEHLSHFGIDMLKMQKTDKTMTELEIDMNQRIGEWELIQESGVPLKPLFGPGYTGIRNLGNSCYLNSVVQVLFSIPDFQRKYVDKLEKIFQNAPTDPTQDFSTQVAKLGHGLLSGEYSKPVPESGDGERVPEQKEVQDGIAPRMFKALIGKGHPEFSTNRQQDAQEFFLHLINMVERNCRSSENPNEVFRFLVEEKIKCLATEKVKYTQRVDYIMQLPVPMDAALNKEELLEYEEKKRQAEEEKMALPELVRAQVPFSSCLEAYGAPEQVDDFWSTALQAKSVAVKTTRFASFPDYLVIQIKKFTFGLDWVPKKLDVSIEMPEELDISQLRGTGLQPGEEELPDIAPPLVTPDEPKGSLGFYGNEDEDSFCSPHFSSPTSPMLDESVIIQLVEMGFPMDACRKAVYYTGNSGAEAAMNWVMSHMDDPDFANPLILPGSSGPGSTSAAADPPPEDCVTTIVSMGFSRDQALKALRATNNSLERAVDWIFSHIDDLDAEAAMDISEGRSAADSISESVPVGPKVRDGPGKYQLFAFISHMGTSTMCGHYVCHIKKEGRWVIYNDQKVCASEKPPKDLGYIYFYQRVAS
Outline: as §1

USP54 = USP54 (UniProt Q70EL1)
Outline: as §1

USP7 = USP7 (UniProt Q93009)
Outline: as §1

USP8 = molecular target: T5, USP8 (UniProt P40818)
T5 sequence (whole entry): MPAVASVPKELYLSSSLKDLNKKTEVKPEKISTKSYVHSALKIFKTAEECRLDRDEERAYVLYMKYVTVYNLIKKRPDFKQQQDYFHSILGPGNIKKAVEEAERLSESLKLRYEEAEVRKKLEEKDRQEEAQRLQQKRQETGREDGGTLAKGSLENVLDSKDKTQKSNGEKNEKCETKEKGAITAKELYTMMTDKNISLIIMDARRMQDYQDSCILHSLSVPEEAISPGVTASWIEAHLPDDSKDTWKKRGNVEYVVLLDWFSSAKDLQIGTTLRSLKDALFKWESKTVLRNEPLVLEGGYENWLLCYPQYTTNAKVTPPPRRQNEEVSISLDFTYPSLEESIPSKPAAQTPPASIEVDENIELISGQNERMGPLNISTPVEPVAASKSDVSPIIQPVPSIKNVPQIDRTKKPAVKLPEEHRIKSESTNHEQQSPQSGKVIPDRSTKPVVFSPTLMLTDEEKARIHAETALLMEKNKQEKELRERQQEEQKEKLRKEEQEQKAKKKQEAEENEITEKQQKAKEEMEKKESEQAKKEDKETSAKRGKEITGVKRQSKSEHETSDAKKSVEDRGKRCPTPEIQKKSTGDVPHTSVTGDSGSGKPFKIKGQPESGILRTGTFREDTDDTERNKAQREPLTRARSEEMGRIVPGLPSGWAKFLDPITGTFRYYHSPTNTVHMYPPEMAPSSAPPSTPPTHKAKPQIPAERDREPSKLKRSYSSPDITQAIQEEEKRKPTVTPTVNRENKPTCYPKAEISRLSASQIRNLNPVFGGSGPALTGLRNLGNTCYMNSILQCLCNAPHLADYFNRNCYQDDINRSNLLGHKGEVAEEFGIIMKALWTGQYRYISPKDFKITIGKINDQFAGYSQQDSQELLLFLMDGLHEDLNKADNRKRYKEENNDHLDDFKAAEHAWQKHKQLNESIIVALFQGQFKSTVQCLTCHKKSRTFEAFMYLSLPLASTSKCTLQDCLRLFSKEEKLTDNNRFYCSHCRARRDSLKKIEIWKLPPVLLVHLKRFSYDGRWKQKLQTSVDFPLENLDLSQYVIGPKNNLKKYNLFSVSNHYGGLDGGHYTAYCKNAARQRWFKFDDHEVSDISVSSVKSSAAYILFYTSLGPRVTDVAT
Outline: as §1

USP9X = USP9X (UniProt Q93008)
Outline: as §1

UniProt O00487 = molecular target: UniProt O00487
Outline: as §1

Measured: log2 ratio of Biotin-Ahx-Ub-VS probe labelling

USP46, sequence (P62068 whole entry): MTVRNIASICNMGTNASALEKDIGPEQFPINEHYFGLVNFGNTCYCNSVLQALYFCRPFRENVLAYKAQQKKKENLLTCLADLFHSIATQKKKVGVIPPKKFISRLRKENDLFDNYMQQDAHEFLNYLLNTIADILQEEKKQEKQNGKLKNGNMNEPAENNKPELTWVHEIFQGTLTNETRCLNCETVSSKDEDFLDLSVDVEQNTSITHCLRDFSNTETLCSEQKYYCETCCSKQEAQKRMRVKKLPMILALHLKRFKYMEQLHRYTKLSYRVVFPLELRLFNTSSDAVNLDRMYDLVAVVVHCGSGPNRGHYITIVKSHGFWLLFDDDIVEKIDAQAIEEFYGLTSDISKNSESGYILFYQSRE
USP54, sequence (Q70EL1 whole entry): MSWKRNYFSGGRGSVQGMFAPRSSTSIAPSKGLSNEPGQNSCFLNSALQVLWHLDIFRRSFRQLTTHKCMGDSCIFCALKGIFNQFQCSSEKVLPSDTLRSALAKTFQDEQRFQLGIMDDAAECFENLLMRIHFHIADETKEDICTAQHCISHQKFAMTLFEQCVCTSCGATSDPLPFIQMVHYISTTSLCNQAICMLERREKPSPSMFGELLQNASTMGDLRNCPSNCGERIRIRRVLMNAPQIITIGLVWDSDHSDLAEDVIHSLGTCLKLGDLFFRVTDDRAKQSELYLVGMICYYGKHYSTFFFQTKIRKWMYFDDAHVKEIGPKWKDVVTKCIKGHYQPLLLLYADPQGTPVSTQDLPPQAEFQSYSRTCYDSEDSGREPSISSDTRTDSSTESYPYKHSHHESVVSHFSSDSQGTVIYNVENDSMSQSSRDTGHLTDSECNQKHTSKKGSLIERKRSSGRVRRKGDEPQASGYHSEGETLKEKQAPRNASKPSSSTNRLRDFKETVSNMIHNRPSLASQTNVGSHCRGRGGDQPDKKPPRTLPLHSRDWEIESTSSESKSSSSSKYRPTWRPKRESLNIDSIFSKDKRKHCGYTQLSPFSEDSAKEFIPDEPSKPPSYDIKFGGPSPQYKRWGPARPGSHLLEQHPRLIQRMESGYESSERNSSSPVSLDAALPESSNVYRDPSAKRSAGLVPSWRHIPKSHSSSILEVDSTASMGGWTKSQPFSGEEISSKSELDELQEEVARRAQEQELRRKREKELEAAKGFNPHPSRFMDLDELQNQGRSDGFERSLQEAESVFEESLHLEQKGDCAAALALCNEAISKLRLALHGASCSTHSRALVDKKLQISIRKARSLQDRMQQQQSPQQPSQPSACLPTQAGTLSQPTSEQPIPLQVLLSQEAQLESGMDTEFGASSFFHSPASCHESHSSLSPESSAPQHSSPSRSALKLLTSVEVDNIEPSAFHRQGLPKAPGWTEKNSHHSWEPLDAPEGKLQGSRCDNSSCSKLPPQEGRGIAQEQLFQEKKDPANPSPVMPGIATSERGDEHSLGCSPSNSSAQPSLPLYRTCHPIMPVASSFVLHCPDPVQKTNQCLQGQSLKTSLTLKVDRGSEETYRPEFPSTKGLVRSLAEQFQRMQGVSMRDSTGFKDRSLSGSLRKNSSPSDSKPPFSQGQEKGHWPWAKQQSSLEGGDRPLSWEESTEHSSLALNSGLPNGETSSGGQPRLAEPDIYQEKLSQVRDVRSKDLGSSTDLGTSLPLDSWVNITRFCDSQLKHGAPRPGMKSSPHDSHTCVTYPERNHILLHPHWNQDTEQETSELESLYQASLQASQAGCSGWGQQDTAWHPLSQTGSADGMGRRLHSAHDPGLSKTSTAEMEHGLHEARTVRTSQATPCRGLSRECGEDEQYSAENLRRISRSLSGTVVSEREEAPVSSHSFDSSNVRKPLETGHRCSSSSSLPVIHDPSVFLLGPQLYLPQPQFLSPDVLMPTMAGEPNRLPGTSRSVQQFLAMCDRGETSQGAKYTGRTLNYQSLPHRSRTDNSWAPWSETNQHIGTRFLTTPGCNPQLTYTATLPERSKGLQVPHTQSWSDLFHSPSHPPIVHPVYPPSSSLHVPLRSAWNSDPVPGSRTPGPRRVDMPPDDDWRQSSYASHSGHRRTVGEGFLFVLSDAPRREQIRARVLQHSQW
UniProt O00487, sequence (O00487 whole entry): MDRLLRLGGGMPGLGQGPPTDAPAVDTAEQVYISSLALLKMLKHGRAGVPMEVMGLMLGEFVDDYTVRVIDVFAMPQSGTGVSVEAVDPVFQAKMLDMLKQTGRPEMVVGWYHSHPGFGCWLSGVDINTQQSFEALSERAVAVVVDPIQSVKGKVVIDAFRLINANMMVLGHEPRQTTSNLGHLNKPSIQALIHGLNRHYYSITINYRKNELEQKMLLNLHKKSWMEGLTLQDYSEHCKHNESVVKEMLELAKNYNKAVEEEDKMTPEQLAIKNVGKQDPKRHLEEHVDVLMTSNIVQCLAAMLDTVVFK
USP7, sequence (Q93009 whole entry, looked up): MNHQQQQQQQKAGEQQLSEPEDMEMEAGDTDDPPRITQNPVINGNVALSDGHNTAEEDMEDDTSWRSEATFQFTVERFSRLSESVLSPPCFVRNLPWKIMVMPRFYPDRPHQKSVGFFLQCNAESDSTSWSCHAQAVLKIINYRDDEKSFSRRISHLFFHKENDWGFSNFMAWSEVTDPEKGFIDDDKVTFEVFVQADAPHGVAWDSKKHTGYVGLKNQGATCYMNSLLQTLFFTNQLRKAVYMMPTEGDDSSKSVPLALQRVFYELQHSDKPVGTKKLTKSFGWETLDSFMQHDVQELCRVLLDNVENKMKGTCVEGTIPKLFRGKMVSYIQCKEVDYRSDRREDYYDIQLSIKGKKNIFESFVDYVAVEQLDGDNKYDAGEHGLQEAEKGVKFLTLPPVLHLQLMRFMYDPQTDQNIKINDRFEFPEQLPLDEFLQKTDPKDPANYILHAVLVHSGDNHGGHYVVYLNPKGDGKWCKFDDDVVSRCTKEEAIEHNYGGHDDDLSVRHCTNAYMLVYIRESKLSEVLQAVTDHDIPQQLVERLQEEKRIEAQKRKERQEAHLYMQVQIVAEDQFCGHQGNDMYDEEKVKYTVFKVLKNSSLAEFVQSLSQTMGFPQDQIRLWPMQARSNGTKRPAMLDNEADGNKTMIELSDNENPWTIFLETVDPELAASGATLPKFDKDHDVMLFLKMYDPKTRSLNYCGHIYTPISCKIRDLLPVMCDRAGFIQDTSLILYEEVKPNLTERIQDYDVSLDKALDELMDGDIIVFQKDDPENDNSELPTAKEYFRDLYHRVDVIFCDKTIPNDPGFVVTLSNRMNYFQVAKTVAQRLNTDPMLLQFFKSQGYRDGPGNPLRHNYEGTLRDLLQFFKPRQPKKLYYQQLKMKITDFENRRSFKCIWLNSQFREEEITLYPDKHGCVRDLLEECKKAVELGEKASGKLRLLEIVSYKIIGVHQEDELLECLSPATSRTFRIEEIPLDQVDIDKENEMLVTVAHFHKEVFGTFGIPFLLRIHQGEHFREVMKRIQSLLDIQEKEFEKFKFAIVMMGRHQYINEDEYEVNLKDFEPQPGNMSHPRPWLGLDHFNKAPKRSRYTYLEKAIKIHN

O=C(CCl)NCC(=O)N1CCCC1
inactive: USP42 0.103 | USP46 0.0751 | USP47 0.107 | USP48 -0.00296 | USP5 0.205 | USP54 0.812 | USP7 -0.0345 | USP8 -0.434 | USP9X -0.168 | UniProt O00487 -0.0526

N#Cc1cnn(-c2ccccc2)c1NC(=O)CCl
inactive: USP42 -0.0771 | USP46 -0.0464 | USP47 -0.263 | USP48 -0.451 | USP5 -0.203 | USP54 0.718 | USP7 -0.45 | USP8 -0.512 | USP9X -0.317 | UniProt O00487 -0.0605

Source: the supplement of paper PMC11732987, “Enantioselective OTUD7B fragment discovery through chemoproteomics screening and high-throughput optimisation” (Communications Chemistry, 2025)
